Bioassay records deposited in PubChem by National Center for Advancing Translational Sciences (NCATS).
Rows were chosen to be rich in hits. Some 1.3% of all compounds tested hit in one or more screens of this group.
GRP78 ERSR act – qHTS for Inducers of the Endoplasmic Reticulum Stress Response (ERSR) in Human Glioma: qHTS; U87-MG GRP78 promoter luciferase reporter, 16 h; Potency, µM, for the others: top-dose activation, most hits filed as activators; 420,000 tested, 0.02% active; AID 602332, 2012; also: potency is read from the fitted curve at half-maximal effect; series mostly up to about 76 µM; % of control where 0% means no effect; nearly all actives have a fitted effect of over 35% in size
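Stably transfected U87-MG glioma cells carrying a GRP78-based luciferase sensor; 16 h compound incubation. Luminescence end-point read 10 min after Bright-Glo addition at room temperature.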
Tb PGK inh – qHTS Assay to Find Inhibitors of Phosphoglycerate Kinase. Potency, µM (top dose mostly 57.5 µM), without a hit: at the highest dose activity change, negative = inhibition, usual class: inhibitors. 380,000 tested, 0.043% active. Phosphoglycerate kinase, glycosomal (Trypanosoma brucei brucei), P07378. PGK/GAPDH coupled, Kinase-Glo luminescence, 60 min. AID 602233, 2012; also: potency is read from the fitted curve at half-maximal effect; % is scaled to controls: 0 for no effect and ±100 for the full control effect; nearly all actives have a fitted effect of over 60% in size
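Recombinant glycosomal PGK reaction used 1,3-bisphosphoglycerate generated in-well by GAPDH (100nM final) in 100mM TEA pH 7.6, 5mM MgCl2, 0.01% Tween-20. After 60 minutes at room temperature, ATP was read by Kinase-Glo Plus luminescence end-point.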
WRN helicase inh-1 – qHTS for Inhibitors of WRN Helicase; Bifunctional 3'-5' exonuclease/ATP-dependent helicase WRN (Homo sapiens), Q14191; WRN helicase unwinding, fluorescent forked duplex, kinetic; Potency, µM (highest dose often 114 µM), without a hit: at the top dose activity change, negative = inhibition, hits mostly inhibitors; 360,000 tested, 0.46% active; also: potency is read from the fitted curve at half-maximal effect; % is scaled to controls: 0 for no effect and ±100 for the full control effect; nearly all actives have a fitted effect of over 55% in size
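WRN at 20 nM final preincubated with compound 15 min at room temperature; reaction started with 100 nM fluorophore/quencher forked duplex oligonucleotide and 2 mM ATP final. Unwinding followed kinetically by red fluorescence (ex 525, em 598 nm).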
FEN1 inh – qHTS Assay for the Inhibitors of Human Flap endonuclease 1 (FEN1); Potency, µM (top dose mostly 114 µM), without a hit: at the top dose activity change, negative = inhibition, actives largely listed as inhibitors; AID 588795, 2011; P39748; 390,000 tested, 0.35% active; Recombinant FEN1 flap cleavage, fluorescence, 15 min; also: potency is read from the fitted curve at half-maximal effect; % is scaled to controls: 0 for no effect and ±100 for the full control effect; nearly all actives have a fitted effect of over 65% in size
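Recombinant FEN1 (10 nM) was preincubated with pin-transferred compounds for 15 min at room temperature, then flap DNA substrate (50 nM final) was added. Plates were read at 0 and 15 min, and normalized concentration–response data were fitted to a four-parameter Hill equation.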
Pin1 inhibitor – qHTS Assay to Find Inhibitors of Pin1 | Peptidyl-prolyl cis-trans isomerase NIMA-interacting 1 (Homo sapiens), Q13526 | Pin1 FP peptide displacement, HiFluor488, 10 min | Potency, µM (top dose mostly 115 µM), for inactives: top-dose activity, negative = inhibition, most hits filed as inhibitors | 390,000 tested, 0.009% active | AID 504891, 2011; active = well fitted inhibition curve with a large enough effect in the polarisation, with a control signal flat, not every such curve was filed as active; inconclusive = small, poorly fitted or top-dose-only effect, or effect the other way, or a change in a side signal; inactive = no such curve, though single readings can be large or run the other way; the % refers to the polarisation; also: potency is read from the fitted curve at half-maximal effect; % is scaled to controls: 0 for no effect and ±100 for the full control effect
PI5P4K alpha inh – qHTS for Inhibitors of phosphatidylinositol 5-phosphate 4-kinase (PI5P4K). PI5P4Kalpha enzyme, ADP-Glo luminescence, 60 min; hits give low values. max response, %. 330,000 tested, 1.2% active; active = max response of -50% or lower; inconclusive = between -30% and -50%; inactive = -30% or higher; also: value at the top dose of about 77 µM; % is scaled to controls: 0 for no effect and ±100 for the full control effect
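Luminescence from ADP-Glo served as readout of PI5P4Kalpha activity in a qHTS format. Reaction: enzyme, substrate, compound, ATP at 5 microM final, 60 min at RT.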
WRN helicase inh-2 – qHTS for Inhibitors of WRN Helicase: Confirmatory Assay for Cherry-picked Compounds | shares compounds with WRN helicase inh-1 | WRN helicase DNA unwinding, fluorescence kinetic | Potency, µM (highest dose often 57.1 µM), for inactives: at the top dose activity, negative = inhibition, actives largely listed as inhibitors | 610 tested, 63% active; also: potency is read from the fitted curve at half-maximal effect; nearly all actives have a fitted effect of over 65% in size
TO displacement – qHTS for Inhibitors of WRN Helicase: Thiazole Orange DNA Binding Counterscreen; 610 tested, 10% active; shares compounds with WRN helicase inh-1; Potency, µM (highest dose often 57.1 µM), inactives show top-dose activity change, negative = inhibition, most hits filed as inhibitors; AID 720499, 2013; thiazole orange DNA binding displacement, fluorescence;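 also: drop in dye fluorescence marks compound binding to DNA; potency is read from the fitted curve at half-maximal effect; % is scaled to controls: 0 for no effect and ±100 for the full control effect; nearly all actives have a fitted effect of over 60% in size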
BLM counter – qHTS for Inhibitors of WRN Helicase: BLM Helicase Counterscreen for WRN Inhibitors; 610 tested, 60% active; shares compounds with WRN helicase inh-1; Potency, µM (series often up to 57.1 µM), inactives show at the top dose activity change, negative = inhibition, usual class: inhibitors; Recombinant BLM helicase DNA unwinding, red fluorescence; AID 720503, 2013; also: potency is read from the fitted curve at half-maximal effect; nearly all actives have a fitted effect of over 60% in size
Target sequence (P54132 whole entry, looked up): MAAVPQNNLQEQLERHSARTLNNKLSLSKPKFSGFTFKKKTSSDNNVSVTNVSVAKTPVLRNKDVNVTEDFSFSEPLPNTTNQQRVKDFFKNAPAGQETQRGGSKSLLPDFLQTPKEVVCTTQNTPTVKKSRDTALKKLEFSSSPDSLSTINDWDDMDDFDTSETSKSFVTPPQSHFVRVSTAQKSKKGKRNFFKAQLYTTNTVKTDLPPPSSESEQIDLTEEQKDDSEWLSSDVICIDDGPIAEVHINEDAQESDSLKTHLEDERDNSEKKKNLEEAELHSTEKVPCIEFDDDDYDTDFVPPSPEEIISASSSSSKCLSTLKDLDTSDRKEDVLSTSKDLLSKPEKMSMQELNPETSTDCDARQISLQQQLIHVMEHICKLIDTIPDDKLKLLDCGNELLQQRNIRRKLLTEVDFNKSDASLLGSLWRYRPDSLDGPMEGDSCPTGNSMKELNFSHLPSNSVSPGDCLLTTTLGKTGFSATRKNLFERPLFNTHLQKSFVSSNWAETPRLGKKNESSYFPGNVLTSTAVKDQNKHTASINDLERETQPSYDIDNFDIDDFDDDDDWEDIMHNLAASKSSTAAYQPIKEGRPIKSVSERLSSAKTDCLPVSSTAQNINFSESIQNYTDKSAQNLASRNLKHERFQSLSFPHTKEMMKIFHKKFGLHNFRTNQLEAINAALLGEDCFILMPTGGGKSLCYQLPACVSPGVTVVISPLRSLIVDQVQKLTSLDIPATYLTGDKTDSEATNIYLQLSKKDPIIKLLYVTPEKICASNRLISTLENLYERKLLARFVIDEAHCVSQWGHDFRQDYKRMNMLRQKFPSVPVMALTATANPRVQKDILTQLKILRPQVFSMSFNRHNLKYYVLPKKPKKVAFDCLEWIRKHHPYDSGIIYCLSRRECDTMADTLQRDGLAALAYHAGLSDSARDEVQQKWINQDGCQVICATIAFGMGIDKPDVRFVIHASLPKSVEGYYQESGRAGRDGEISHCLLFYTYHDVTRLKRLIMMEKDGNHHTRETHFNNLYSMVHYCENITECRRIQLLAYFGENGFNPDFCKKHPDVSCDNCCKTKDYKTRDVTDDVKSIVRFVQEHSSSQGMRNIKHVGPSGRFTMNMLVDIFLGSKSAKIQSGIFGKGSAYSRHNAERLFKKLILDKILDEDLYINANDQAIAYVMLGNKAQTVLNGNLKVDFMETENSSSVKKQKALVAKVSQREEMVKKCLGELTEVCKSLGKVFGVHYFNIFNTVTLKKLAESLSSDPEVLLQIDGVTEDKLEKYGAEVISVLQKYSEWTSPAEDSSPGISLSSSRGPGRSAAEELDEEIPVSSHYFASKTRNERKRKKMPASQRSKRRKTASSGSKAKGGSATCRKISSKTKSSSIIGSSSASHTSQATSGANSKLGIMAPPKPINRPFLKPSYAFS
ADP-Glo counter – qHTS for Inhibitors of PI5P4K: ADP-Glo counter assay. shares compounds with PI5P4K alpha inh. ADP-Glo detection counter-screen, luciferase luminescence, no enzyme. Potency, µM (titrated, usually from 76.9 µM), for inactives: top-dose activity change, negative = inhibition, usual class: inhibitors. 1,100 tested, under 10 active. AID 743285, 2014
The depositor's hits bear a star; i = inactive; ? = inconclusive; . = no result given; [ ] = another dose, or the depositor's remark. Unless noted, calls follow the shape of the dose curve; as a rule, active = well fitted curve in the direction sought with a large enough effect; inconclusive = small, poorly fitted or top-dose-only effect, or another doubt; inactive = no such curve, though single readings can be large; an effect the other way counts as inactive or inconclusive.

SMILES	GRP78 ERSR act	Tb PGK inh	WRN helicase inh-1	FEN1 inh	Pin1 inhibitor	PI5P4K alpha inh	WRN helicase inh-2	TO displacement	BLM counter	ADP-Glo counter
C=CCNc1nc(NCc2ccc(NC(C)=O)cc2)c2sc(-c3ccccc3)cc2n1	-6.4%	.	2.6%	.	.	?	.	.	.	.
Cc1c(C(=O)Nc2ccc(C(=O)O)cc2)cnn1C	-1.3%	i	-5.1%	6.2%	0.1%	-4.3	.	.	.	.
O=C1N(c2ccccc2)CCN1c1ccccc1	12.2%	-3.8%	1.3%	19.8%	2.4%	6.2	.	.	.	.
CCN1C(=O)CS/C1=N\S(=O)(=O)c1ccc(Cl)cc1	-3.8%	7.7%	-4.6%	-2.4%	2.8%	-10.3	.	.	.	.
O=C(c1cccc(-n2cccc2)c1)N1CCN(S(=O)(=O)c2ccccc2)CC1	-0.3%	?	17.8µM*	?	.	-68.5*	4.29µM*	?	1.08µM*	2.8%
Cc1cccc(Nc2nc(C#N)nc(NC3CCCC3)n2)c1	.	.	.	.	7.7%	.	.	.	.	.
Cc1c2cnn(CC(=O)Nc3c(F)c(F)cc(F)c3F)c(=O)c2c(C)n1Cc1ccccc1F	-2.6%	-21.9%	?	79.4µM*	?	-56.3*	19.2µM*	27.0%	3.83µM*	4.0%
CC(=O)N1CCN(S(=O)(=O)c2cccc(C(=O)Nc3ccc(F)c(F)c3)c2)CC1	-5.7%	-0.6%	-7.5%	-16.0%	?	-19.0	.	.	.	-0.5%
NC(=O)COc1ccc(/C=C2\C(=O)ON=C2c2ccccc2)cc1	-10.1%	-8.6%	39.8µM*	1.3%	-12.2%	?	19.2µM*	?	?	.
Cc1ccc(C)c(NC(=O)CN(C)C(=O)c2cccc(-n3cccc3)c2)c1	-3.0%	?	50.1µM*	-18.3%	-24.0%	-60.0*	21.5µM*	-2.4%	10.8µM*	-1.0%
COc1cc(-c2cnc3ccccc3c2)cc2c1OCCN(S(=O)(=O)C[C@]13CC[C@H](CC1=O)C3(C)C)C2	-5.9%	.	.	.	.	.	.	.	.	.
Cc1cc2c(c(-c3nc4ccccc4s3)c1)OC(CNC(=O)c1occc1C)C2 (stereo not given)	-1.7%	.	.	.	.	.	.	.	.	.
COc1ccc2c(c1)C(=O)[C@H](O)[C@@H](c1ccc(OC)c(Br)c1)O2	4.1%	-1.7%	9.4%	-10.4%	-2.0%	2.2	.	.	.	.
O=C(c1ccco1)N1CCN(c2ncnc3c2[nH]c2ccc(Br)cc23)CC1	-10.3%	-0.5%	-29.9%	?	?	-50.1*	.	.	.	9.6%
Cc1cccc(OCC(=O)Nc2cccc(C(=O)Nc3ccccc3C(=O)O)c2)c1	-1.6%	0.6%	-27.7%	-2.1%	2.7%	-52.4*	.	.	.	4.7%
Cc1c(C(=O)NCCc2cccnc2)cnn1-c1ncc2c(n1)-c1ccccc1CC2	-2.8%	.	.	.	.	.	.	.	.	.
COCCCNc1ncnc2sc(C(=O)N3CCOCC3)c(C)c12	-3.1%	.	.	.	.	.	.	.	.	.
COc1ccccc1N(CC(=O)NCc1ccco1)S(=O)(=O)c1ccc(C)cc1	-6.4%	?	35.5µM*	?	.	-79.6*	17.1µM*	29.2%	13.6µM*	-1.7%
Cn1c(=O)c2[nH]c(-c3ccc(S(=O)(=O)O)cc3)nc2n(C)c1=O	-4.7%	-2.3%	2.9%	-5.3%	2.2%	-54.3*	.	.	.	-4.3%
O=C([C@@H]1C[C@@H](Sc2nc3ccccc3[nH]2)CN1Cc1ccc(C(F)(F)F)cc1)N1CCN(c2ccccc2F)CC1	4.8%	.	.	.	.	.	.	.	.	.
O=S(=O)(Nc1cccc2cccnc12)c1ccc2ccccc2c1	?	.	.	-5.0%	8.6%	.	.	.	.	.
CCCCCCNC(=O)c1cc(-c2ccco2)nc2ccccc12	-0.9%	?	39.8µM*	-7.7%	-30.2%	-85.7*	?	-22.8%	17.1µM*	-8.6%
c1ccc(CNc2ncnc3ccc(-c4ccc5c(c4)OCO5)cc23)cc1	2.9%	.	.	.	.	.	.	.	.	.
CSc1ccccc1NC(=O)Cn1nc([N+](=O)[O-])cc1C	-2.2%	-6.1%	-1.0%	4.2%	-10.5%	3.3	.	.	.	.
O=C(Nc1nc(-c2ccco2)cs1)c1ccccc1	10.8%	-4.0%	?	-24.2%	58.4%	-63.0*	.	.	.	-2.3%
O=S(=O)(Nc1nc(-c2ccccc2)cs1)c1cc(Cl)ccc1Cl	-4.0%	-6.0%	-26.3%	-3.2%	?	-50.5*	.	.	.	-1.9%
CC1=C([N+](=O)[O-])C(c2ccc3c(c2)OCO3)N(C)C(=O)N1C (stereo not given)	-3.0%	-0.8%	?	-8.0%	-4.7%	?	-6.4%	-1.3%	-13.5%	.
Cc1nc2cc(NC(=O)[C@@H]3C[C@@H](Sc4ccccn4)CN3Cc3cccc(F)c3)ccc2s1	-3.6%	.	.	.	.	.	.	.	.	.
CCc1nnc(NC(=O)c2cc(-c3ccco3)nc3ccccc23)s1	-0.8%	?	35.5µM*	?	.	-78.1*	?	24.1µM*	1.92µM*	-5.6%
COc1cccc(C(=O)Nc2cccc(C(=O)NC3=NN(c4c(Cl)cc(Cl)cc4Cl)C(=O)C3)c2)c1	-4.2%	-14.4%	?	?	.	-58.4*	?	?	?	3.1%
